In PubChem BioAssay (NCI) one finds growth data, which are given here for 40 compounds.

Molecules are shown by their SMILES. This is part of a sample that, as a whole, favours compounds with a hit. Of some 83,000 tested, about 20% had one in any assay.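 Cell lines were cultured in 96-well plates, exposed to a single compound concentration, and assessed for percent growth 48 hours later.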 The source made the active and inactive calls.

This test deals with A498 renal. Nature of the test: NCI-60 one-dose screen, 48 h (100 = growth as untreated, 0 = no growth, -100 = all killed). The following applies: 10 µM unless noted. The method, then:
Growth inhibition of the A498 human tumor cell line is measured as a screen for anti-cancer activity. Cells are grown in 96 well plates and exposed to the test compound for 48 hours. Compounds are tested at a single concentration, which is 10^-5 M for most compounds. The reported endpoint is percent growth (GI% or GIPRCNT), where numbers from 0 - 100% represent growth inhibition, and numbers from -100% - 0 represent cell death. For example, a value of 40 represents 60% growth inhibition. A value of 0 means no net growth occurred over the course of the experiment. A value of -40 indicates 40% of cells at the beginning of the experiment died by the end of the experiment. A value of -100 means all cells are dead at the end of the experiment.
NCI-60 Human Tumor Cell Lines Screen was performed using the standard one-dose NCI protocol, which is described in more detail at https://dtp.cancer.gov/discovery_development/nci-60/default.htm.
Compounds with GIPRCNT values below 10 were considered active. Activity score was based on GIPRCNT using the following formula: […]
Score is 0 for GIPRCNT values of 100 or above, 50 for GIPRCNT values of 0, and 100 for GIPRCNT values of -100.
As to `CN1CCN(Cc2ccc(C(=O)Nc3cccc(C#Cc4cccc5[nH]nc(N)c45)c3)cc2C(F)(F)F)CC1`, the growth was -80.7% (active).

As for `O=C(c1ccc(OCCN2CCOCC2)cc1)C1[C@H](c2ccc(Cl)cc2)[C@@H](c2ccccc2)NC12C(=O)Nc1ccc(Br)cc12` (stereo not given in full), the growth is 91.5% (inactive).

Turning to `COc1ccc(C(=O)/C=C/c2ccccc2Br)cc1S(N)(=O)=O`, the growth was 93.3% (inactive).

On to `Cc1ncsc1-c1ccc(CNC(=O)[C@@H]2C[C@@H](O)CN2C(=O)[C@@H](NC(=O)C2(F)CC2)C(C)(C)C)c(OCCOCCOCCOCCOc2nc(Nc3cc(S(C)(=O)=O)ccc3N[C@@H](c3cccc4c3OC(F)(F)O4)c3ncccc3Cl)nc(N3CCNCC3)n2)c1`, for which the growth is 116% (inactive).

Turning to `Cn1cc(-c2cc3nc(-c4c[nH]c5ccc(Br)cc45)cc(N)n3n2)c2ccccc21`, the growth is -25% (active).

On to `O=C(O)c1ccc(-c2ccc(/C=N/NC(=O)c3[nH]c4ccc(Br)cc4c3-c3ccccc3)o2)cc1`, for which the growth was 98.5% (inactive).

For `C=C1CCC2C3(C)COC(c4ccccc4)OC3CCC2(C)C1CC(Sc1ccccc1)C1=CCOC1=O` (stereo not given), the growth is 140% (inactive).

As for `CN(C)c1nc(NCCNS(=O)(=O)c2ccc(C3=Nc4c(N)nc(N)nc4NC(c4ccccc4)C3)cc2)nc(Nc2ccc(F)cc2)n1` (stereo not given), the growth was 57.3% (inactive).

Consider `CCCSc1nc(NCCc2c[nH]c3ccccc23)c(C#N)c(-c2ccc(F)cc2)n1`, for which the growth is 96.8% (inactive).

With `COc1ccc(-c2nnc3ccc(N/N=C/c4ccc(C)cc4)nn23)cc1`, the growth was 109% (inactive).

For `Cc1ccc(-c2nc(C#N)c(S(=O)(=O)N3CCN(S(=O)(=O)c4ccccc4)CC3)o2)cc1`, the growth is 123% (inactive).

Regarding `O=C(O)c1cccc(-c2ccc(/C=N/NC(=O)c3[nH]c4ccc(Br)cc4c3-c3ccccc3)o2)c1`, the growth was 95.3% (inactive).

Turning to `CC1(C)CC[C@]2(C(=O)Nc3ccc(Br)cc3)CC[C@]3(C)C(=CCC4[C@@]5(C)C[C@@H](O)[C@H](O)[C@@](C)(CO)C5CC[C@]43C)C2C1` (stereo not given in full), the growth was -45.2% (active).

For `O=C(NNc1nc2cc(F)ccc2n2c(CN3CC4CNCC4C3)ccc12)c1ccncn1` (stereo not given), the growth was 59% (inactive).

For the compound `CCCSc1nc(Nc2ccc(S(N)(=O)=O)cc2)c(C#N)c(-c2cc(OC)c(OC)c(OC)c2)n1`, the growth is 80.8% (inactive).

As for `COc1ccc(-c2nc3cc(C)ccc3n2CC(=O)N=Nc2c(O)[nH]c3ccc(OC)cc23)cc1`, the growth is 52.3% (inactive).

`CCCCn1c(O)c(N=Nc2nc(-c3cc4ccccc4oc3=O)cs2)c2cc(Br)ccc21`: the growth is 103% (inactive).

In the case of `CC(=O)c1cc(C(=O)c2ccccc2)n2c1ccc1ccccc12`, the growth was 129% (inactive).

Consider `CC1(c2cc3cc(Br)ccc3oc2=O)NC(=O)c2c(/C=C/C(=O)OC3CC4CCC3(C)C4(C)C)cccc2N1` (stereo not given), for which the growth was 142% (inactive).

As for `COc1ccc(C2=NN(C(C)=O)C(c3ccc(OCc4ccc(Cl)cc4)c(OC)c3)C2)cc1OC` (stereo not given), the growth is 64.9% (inactive).

As for `CCS(=O)(=O)N1CCCC(C(=O)Nc2nc3ccc(NC(=O)c4ccc(F)c(OC)c4F)cc3s2)C1` (stereo not given), the growth was 87.9% (inactive).

With `CC(=O)Oc1ccccc1C(=O)[Se]CC(=O)Nc1cccc(C(F)(F)F)c1`, the growth is -61% (active).

As for `COc1ccc(NC(=O)[C@@H](N)Cc2ccccc2)cc1C(=O)Nc1cccc(C2CC(=O)c3c(cc(OC)c(OC)c3OC)O2)c1` (stereo not given in full), the growth was 96.3% (inactive).

Regarding `CN(C)c1nc(NCCNS(=O)(=O)c2ccc(C3=Nc4c(N)nc(N)nc4NC(c4ccc(C(F)(F)F)cc4)C3)cc2)nc(Nc2ccc(F)cc2)n1` (stereo not given), the growth was 41.6% (inactive).

Turning to `Nc1nc(C(F)(F)F)cs1`, the growth is 114% (inactive).

Turning to `C/C(=N\Nc1ccc(S(N)(=O)=O)cc1)c1ccc(N=Nc2c(Nc3ccccc3)[nH][nH]c2=O)cc1`, the growth was 35.2% (inactive).

For `CCCCc1c(Nn2cnnn2)no[n+]1[O-]`, the growth is 79.2% (inactive).

With `CCOc1ccc(C(=O)NC(=S)Nc2ccc(S(N)(=O)=O)cc2)cc1`, the growth was 96.6% [100 µM] (inactive).

As for `Cc1cc(C)cc(NC(=O)Cn2cc(COn3nnc4ccccc43)nn2)c1`, the growth is 118% (inactive).

With `CCCCSc1nc(Nc2ccc(C(C)=O)cc2)c(C#N)c(-c2ccc(OC)cc2)n1`, the growth was 59.7% (inactive).

As to `Cc1cccc(-c2nc(Nc3cccc(S(N)(=O)=O)c3)c3ccccc3n2)c1`, the growth was 47.7% (inactive).

For the compound `C=C1CC[C@@H]2[C@]3(C)COC(c4ccco4)O[C@@H]3CC[C@@]2(C)[C@@H]1C/C=C1/C(=O)OCC1OC(C)=O` (stereo not given in full), the growth was 129% (inactive).

Take `O=C(COc1ccc(NC(=O)Nc2ccc(Cl)c(Cl)c2)cc1)N=Nc1c(O)[nH]c2ccc(Br)cc12`: the growth is -54.9% (active).

Consider `Cc1cccc(NC(=O)CN2CCN(c3ncnc4c3cnn4-c3ccccc3)CC2)c1`, for which the growth is 98% (inactive).

In the case of `N#Cc1ccc(C(=O)Nn2c(N)cc3ccccc3c2=O)cc1`, the growth is 113% (inactive).

As to `Cc1cccc(Nc2nc3ccccc3nc2/C=C/c2ccc(F)cc2)c1`, the growth is 112% (inactive).

With `Cc1nc(Nc2ncc(C(=O)Nc3c(C)cccc3Cl)s2)cc(N2CCN(CCCNC(=O)COc3ccc(C4CCC(=O)NC4=O)cc3)CC2)n1` (stereo not given), the growth is 7.95% (active).

As for `COc1ccc(-c2ccnc(SCc3cc4cc(OC)ccc4[nH]c3=O)n2)cc1`, the growth was 79.6% (inactive).

In the case of `COc1cc(OC)c2c3nc4cc(C)c(C)cc4nc3n(CCN(C)C)c2c1`, the growth was 105% (inactive).

For `CSc1ccc(C(=O)Nc2ccc3nn(/C(C#N)=C/c4ccccn4)nc3c2)cc1`, the growth is 56.8% (inactive).
